An excerpt weighted towards active compounds, which were near 6.4% of everything screened.
Luc counter: Counterscreen for Luciferase (Kinase-Glo TM) Inhibition | AID 1379, 2008 | Potency, µM (highest dose often 38.3 µM), without a hit: at the top dose activity change, negative = inhibition, usual class: inhibitors | Luciferin 4-monooxygenase (Photuris pensylvanica), Q27757 | 200,000 tested, 0.28% active | Kinase-Glo luciferase, ATP luminescence, 8 min; note: nearly all actives have a fitted effect of over 60% in size
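Luminescence was the read-out, taken after 8-minute incubation at ambient temperature. Luciferase turned over luciferin with 10 uM ATP in imidazole pH 7.2 buffer containing KCl, MgCl2, Tween 20 and BSA.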
RORg inh: qHTS for inhibitors of ROR gamma transcriptional activity; Nuclear receptor ROR-gamma (Mus musculus), P51450; Potency, µM (top dose mostly 53.6 µM), for the others: top-dose activity change, negative = inhibition, most hits filed as inhibitors; AID 2551, 2010; 310,000 tested, 5.4% active; Drosophila S2 Gal4-RORgamma UAS-luciferase reporter, 20 h; note: nearly all actives have a fitted effect of over 60% in size
Target sequence (P51450 whole entry, looked up, the tested form may be a part): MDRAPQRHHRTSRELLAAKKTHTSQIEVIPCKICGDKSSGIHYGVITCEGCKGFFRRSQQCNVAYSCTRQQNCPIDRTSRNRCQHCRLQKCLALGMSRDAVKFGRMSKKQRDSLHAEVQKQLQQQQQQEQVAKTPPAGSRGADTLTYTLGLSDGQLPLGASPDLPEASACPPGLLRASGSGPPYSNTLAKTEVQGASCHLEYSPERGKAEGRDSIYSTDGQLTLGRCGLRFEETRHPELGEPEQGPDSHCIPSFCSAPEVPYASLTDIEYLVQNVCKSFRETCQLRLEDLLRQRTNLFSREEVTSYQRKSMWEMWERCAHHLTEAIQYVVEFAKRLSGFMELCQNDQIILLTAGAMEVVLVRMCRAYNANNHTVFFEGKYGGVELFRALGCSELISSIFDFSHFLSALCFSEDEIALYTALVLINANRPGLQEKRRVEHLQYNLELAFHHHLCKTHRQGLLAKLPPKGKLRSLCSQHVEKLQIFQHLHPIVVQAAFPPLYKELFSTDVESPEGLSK
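Drosophila Schneider cells stably carrying a metallothionein-driven Gal4 DBD–ROR gamma fusion and a UAS-Photinus luciferase reporter were exposed to compound for 1 hr, then induced with copper sulfate (700 uM final) for 20 hr at ambient temperature before luminescence reading.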
VP16 counter: VP16 counterscreen qHTS for inhibitors of ROR gamma transcriptional activity. Drosophila S2 Gal4-VP16 UAS-luciferase, luminescence, 20 h. Potency, µM (highest dose often 53.6 µM), without a hit: top-dose activity, negative = inhibition, usual class: inhibitors. 310,000 tested, 3.5% active;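 note: Gal4-VP16 expression switched on by copper sulfate through the metallothionein promoter; nearly all actives have a fitted effect of over 50% in size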
* = called active by the depositor; [ ] = another dose, or the depositor's remark. Calls come from the whole dose curve; as a rule, active = well fitted curve in the direction sought with a large enough effect; inconclusive = small, poorly fitted or top-dose-only effect, or another doubt; inactive = no such curve, though single readings can be large; an effect the other way counts as inactive or inconclusive. % is set by controls: 0 for no effect and ±100 for the full control effect; potency is the fitted concentration of half-maximal effect.

What do the screens show for `COC(=O)C1(Cc2ccccc2)C=C2C(=C(c3ccccc3)C(=O)C2C)CN1` (stereo not given)?
Luc counter: -2%; RORg inh: 11%; VP16 counter: 30%

How did COc1ccc(-c2nc3ccccc3o2)cc1OC do in these assays?
RORg inh: -40%; VP16 counter: 4%

How did COc1ccc(CCN=Cc2c(C)[nH]n(-c3ccc([N+](=O)[O-])cc3)c2=O)cc1OC do in these assays?
Luc counter: -11%; RORg inh: -16%; VP16 counter: 1%

How did N#Cc1c(-c2cccs2)cc(-c2cccs2)[nH]c1=O do in these assays?
RORg inh: -37%; VP16 counter: -10%

How did C=CCNC(=S)N/N=C/c1ccc(N(CC)Cc2ccccc2)cc1 do in these assays?
Luc counter: -1%; RORg inh: 0.5µM*; VP16 counter: 0.71µM*

Results for CNC(=O)c1[nH]cnc1C(=O)N[C@@H](CCCCNC(=O)OC(C)(C)C)C(=O)OC(C)(C)C ?
RORg inh: -32%; VP16 counter: 3%

Results for CC(C)(C)c1csc(N/N=C/c2cccnc2)n1 ?
Luc counter: 1%; RORg inh: -10%; VP16 counter: 23%

Results for Cc1n[nH]c(=S)n1-c1ccccc1 ?
RORg inh: inconclusive; VP16 counter: -20%

What do the screens show for `CCn1c(=O)cc(OCC(=O)NCc2ccc(C)o2)c2ccccc21`?
Luc counter: 1%; RORg inh: 14µM*; VP16 counter: 7%

How did COc1ccccc1CNC(=O)C1CCCC1 do in these assays?
RORg inh: 10%; VP16 counter: -2%

Results for CCCn1c(C)cs/c1=N\C(=S)Nc1ccccc1 ?
Luc counter: 0%; RORg inh: 4µM*; VP16 counter: 5.6µM*

How did CCCCCCCCNc1ncnc2ccccc12 do in these assays?
Luc counter: -2%; RORg inh: 2.2µM*; VP16 counter: 0.35µM*

What do the screens show for `COc1cccc(NC(=O)CSC(N)=O)c1`?
Luc counter: -4%; RORg inh: -9%; VP16 counter: inconclusive

Results for NC(=O)c1ccc(NC(=O)CN2CCN(c3ccccc3)CC2)cc1 ?
RORg inh: 45%[1.91 µM]; VP16 counter: -7%

What do the screens show for `CCCc1ccc(C(=O)O)cc1`?
RORg inh: 3%[10 µM]; VP16 counter: -13%

Results for O=C(CSc1n[nH]c(-c2ccccn2)n1)Nc1cccc(Cl)c1 ?
RORg inh: 1.8µM*; VP16 counter: 2.8µM*

How did COc1ccc(CNC(=S)Nc2cc(C)ccc2C)cc1 do in these assays?
Luc counter: -4%; RORg inh: 7.9µM*; VP16 counter: 7.1µM*

Results for Cn1nc([N+](=O)[O-])nc1S(C)(=O)=O ?
Luc counter: -1%; RORg inh: 5µM*; VP16 counter: inconclusive

Results for O=C(Nc1cccnc1)C(Cc1ccccc1)n1cccc1 (stereo not given) ?
Luc counter: 1%; RORg inh: 1%; VP16 counter: 1%

Results for S=C(Nc1ccccc1)Nc1ccc(Cl)cn1 ?
Luc counter: -6%; RORg inh: 3%; VP16 counter: -14%

Results for Cc1ccc(N2CC(=O)Nc3c(oc4nc(-c5ccccc5)cc(C)c34)C2=O)cc1 ?
RORg inh: -16%; VP16 counter: 15%

Results for CC1CCN(S(=O)(=O)c2cccc(C(=O)N3CCN(c4ccc(F)cc4)CC3)c2)CC1 ?
RORg inh: inconclusive; VP16 counter: -66%

What do the screens show for `CC(NC(=O)CCCCCCN1C(=O)c2ccccc2C1=O)c1ccc2c(c1)CCCC2` (stereo not given)?
Luc counter: -1%; RORg inh: inconclusive; VP16 counter: 10µM*

How did O=c1ccsn1Cc1ccccc1 do in these assays?
Luc counter: 3%; RORg inh: 2.2µM*; VP16 counter: 4.5µM*

What do the screens show for `O=[N+]([O-])c1ccccc1COc1ccc(Cl)c2cccnc12`?
RORg inh: -26%; VP16 counter: -8%

Results for Cc1csc(NC(=O)c2ccc(N3CCCC3=O)cc2)n1 ?
Luc counter: 13µM*; RORg inh: 2.5µM*; VP16 counter: inconclusive

Results for COc1ccc(-c2nnc(SCC(=O)Nc3ncc(C(F)(F)F)cc3Cl)n2CC(C)C)cc1 ?
Luc counter: -2%; RORg inh: -42%; VP16 counter: -16%

How did CC1=NN(S(=O)(=O)c2ccc(Cl)cc2Cl)C(=O)c2ccccc2O1 do in these assays?
RORg inh: 14%; VP16 counter: 2%

Results for COc1ccc(CNC(=O)c2ccc(Cn3cc(Cl)cn3)o2)cc1 ?
RORg inh: 18%; VP16 counter: -4%

Results for Cc1ccc(/C=N/NC(=O)c2ccccc2OCc2cccc(Br)c2)o1 ?
Luc counter: -1%; RORg inh: inconclusive; VP16 counter: 4%

What do the screens show for `CN1CCN(c2c(/C=N/O)c3ccccc3n2C)CC1`?
RORg inh: 4%; VP16 counter: 2%

How did Cc1ccc(-n2nc(C)cc2Nc2ncc(Cl)cc2Cl)cc1 do in these assays?
Luc counter: 4%; RORg inh: -35%; VP16 counter: inconclusive

Results for COc1cccc2c1C(=O)c1c(O)c3c(c(O)c1C2=O)C[C@](O)(C(C)=O)C[C@H]3O[C@@H]1C[C@H](N)[C@H](O)[C@H](C)O1 ?
Luc counter: -2%[17.1 µM]; RORg inh: 5.6µM*; VP16 counter: 4.5µM*

How did CC1(OC(=O)c2cnc3ccccc3n2)C(=O)C=C2C=C(c3ccsc3)OC=C2C1=O (stereo not given) do in these assays?
Luc counter: 0%; RORg inh: 15%; VP16 counter: -9%

What do the screens show for `CC(=O)Oc1ccc2nc(/C=C/c3ccccc3)oc(=O)c2c1`?
RORg inh: 6.3µM*; VP16 counter: inconclusive

How did CCN1CSC(=S)N(Cc2ccccc2)C1 do in these assays?
RORg inh: 10µM*; VP16 counter: 10µM*

What do the screens show for `Cc1ccccc1-n1c(=O)c2ccccc2n2cnnc12`?
Luc counter: -5%; RORg inh: -5%; VP16 counter: 0%

How did Cc1cccc(NC(=S)N2CCN(c3ccccc3F)CC2)c1C do in these assays?
RORg inh: 8.9µM*; VP16 counter: 10µM*

Results for COc1cccc(CN2CC(C(=O)NCCC3=CCCCC3)CCC2=O)c1 (stereo not given) ?
RORg inh: 2%; VP16 counter: -8%

Results for CC(=O)N1CCN(c2ccc(NC(=O)c3ccco3)cc2)CC1 ?
RORg inh: -24%; VP16 counter: -10%

What do the screens show for `CCOc1ccc(NC(=O)N(CCN(C)C)C(C)c2cccnc2)cc1` (stereo not given)?
RORg inh: -7%; VP16 counter: -7%

What do the screens show for `CCCCNc1nc(C)nc2c1nc(-c1ccccc1)n2CCCN(CC)CC`?
Luc counter: -4%; RORg inh: -39%; VP16 counter: -17%

How did CC(C)Sc1n[nH]c2nc3c(c(=O)n12)C1(CCCC1)Cc1ccccc1-3 do in these assays?
Luc counter: -4%; RORg inh: 11µM*; VP16 counter: -10%

What do the screens show for `O=C(NCc1ccco1)/C(=C\C=C\c1ccccc1)NC(=O)c1ccccc1Br`?
Luc counter: 0%; RORg inh: 8%; VP16 counter: -9%

Results for Cc1cc2[nH]c(=O)c(=O)[nH]c2cc1S(=O)(=O)NCc1ccc(Cl)cc1 ?
RORg inh: 2%; VP16 counter: -1%
